Experimental data reported in PubChem BioAssay (NCI).
The panel holds about 83,000 compounds, 20% with a hit somewhere; the sample as a whole holds those more often.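 Assay: single dose, 48 h. Readout: percent growth (0 = no net growth; negative = cell death). Active: <10.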 Values without a mark were called inactive. Active and inactive are the calls of the source.

How the values were obtained:
Assay in all cases: NCI-60 one-dose screen, 48 h (100 = growth as untreated, 0 = no growth, -100 = all killed)
Settings in all cases: 10 µM unless noted
NCI-H23 lung = test system: NCI-H23 lung
NCI-H226 lung = test system: NCI-H226 lung
NCI-H322M lung = test system: NCI-H322M lung
HOP-62 NSCLC = test system: HOP-62 NSCLC
NCI-H460 lung = test system: NCI-H460 lung
HOP-92 NSCLC = test system: HOP-92 NSCLC
NCI-H522 lung = test system: NCI-H522 lung
A549/ATCC NSCLC = test system: A549/ATCC NSCLC
786-0 renal = test system: 786-0 renal
COLO 205 colon = test system: COLO 205 colon
DU-145 prostate = test system: DU-145 prostate
K-562 leukemia = test system: K-562 leukemia
MALME-3M melanoma = test system: MALME-3M melanoma
MDA-MB-231 breast = test system: MDA-MB-231 breast
RXF 393 renal = test system: RXF 393 renal
SF-268 CNS = test system: SF-268 CNS
SF-295 CNS = test system: SF-295 CNS
SF-539 CNS = test system: SF-539 CNS
M14 melanoma = test system: M14 melanoma

Compound | growth (NCI-H23 lung) | growth (NCI-H226 lung) | growth (NCI-H322M lung) | growth (HOP-62 NSCLC) | growth (NCI-H460 lung) | growth (HOP-92 NSCLC) | growth (NCI-H522 lung) | growth (A549/ATCC NSCLC) | growth (786-0 renal) | growth (COLO 205 colon) | growth (DU-145 prostate) | growth (K-562 leukemia) | growth (MALME-3M melanoma) | growth (MDA-MB-231 breast) | growth (RXF 393 renal) | growth (SF-268 CNS) | growth (SF-295 CNS) | growth (SF-539 CNS) | growth (M14 melanoma)
COc1cccc(-c2nn(-c3ccccc3)cc2-c2ccnc(NCCNS(=O)(=O)c3cccc(F)c3)c2)c1 | 38.4% | 39.3% | 59% | 55.3% | 24.2% | 22.3% | 3.7% (active) | 24.8% | 25.9% | 16.6% | 58% | 11.9% | 78.2% | 9.24% (active) | 44.1% | 48.1% | 13.2% | 52.3% | 27.2%
C=C1C(=O)O[C@H]2[C@H]1CC/C(Cn1cc(-c3ccc(OC)cc3)nn1)=C\CC[C@@]1(C)O[C@@H]21 | 4.37% (active) | -44.1% (active) | 88.7% | 49.7% | 87.6% | -60.1% (active) | -78.7% (active) | 57.3% | -83.2% (active) | -86% (active) | -35% (active) | -9.11% (active) | -62.3% (active) | -12.3% (active) | -63.6% (active) | 12.7% | 88.8% | -16.6% (active) | -43.9% (active)
Cn1c(=O)c2c(nc(Br)n2CC(=O)Nc2ccc(F)cc2)n(C)c1=O | 95.8% | 103% | 111% | 96.9% | 109% | 87.6% | 81.3% | 92.5% | 95.3% | 104% | 109% | 104% | 103% | 90.1% | 108% | 108% | 108% | 100% | 99.7%
CC(=O)O[C@@H]1CCN2C(=O)N(C)c3ccccc3[C@@H]2C1 | 98.7% | 109% | 108% | 104% | 104% | 111% | 96.4% | 95% | 101% | 114% | 121% | 93.5% | 94.7% | 111% | 115% | 113% | 88.9% | 97.7% | 101%
COc1ccc(C2c3ccccc3NC(=O)N2C2CCN(C)CC2)c(OC)c1 (stereo not given) | 100% | 94.1% | 95.9% | 101% | 101% | 79.9% | 89.5% | 103% | 102% | 106% | 105% | 93.1% | 88.1% | 91.9% | 97.1% | 98.2% | 90.6% | 95.2% | 85.3%
O=S(=O)(NCCNc1cc(-c2cn(-c3ccccc3)nc2-c2cccc(O)c2)ccn1)c1ccc(Cl)cc1 | 36.6% | 45.9% | 56.8% | 51.4% | 26.3% | 33.8% | 32.3% | 31.1% | 12% | -48% (active) | 62.8% | 2.13% (active) | 34.5% | -2.86% (active) | 38% | 40.2% | 13.3% | 61.8% | 23.5%
O=C(NO)c1ccc(Cn2c(=O)n(CCc3ccc(O)cc3)c(=O)c3ccccc32)cc1 | -8.51% (active) | 82.5% | 80.4% | 68.1% | 60.4% | 80% | 7.74% (active) | 84.2% | 83.4% | 19.6% | 42.1% | 24.9% | 39.3% | 39.1% | 29.8% | 59.2% | 79.1% | 3.09% (active) | 36.9%
CC(Cc1ccco1)C(=O)NC(N)=O (stereo not given) | 97.4% | 95.8% | 99.2% | 106% | 107% | 109% | 97.4% | 91.9% | 103% | 120% | 109% | 110% | 103% | 110% | 96.7% | 104% | 94.6% | 97.8% | 101%
Cc1ccc(N(CC(=O)Nc2ccc(S(=O)(=O)NC3CCN(C)CC3)cc2)S(=O)(=O)c2ccc(Cl)cc2)cc1 | 90.7% | 87.7% | 88.9% | 96.2% | 8.12% (active) | 69.6% | 90.4% | 69.2% | 87.4% | -47.6% (active) | 71.9% | 19.5% | -47.5% (active) | 53.6% | 36.4% | 68.7% | 101% | 85.4% | 63%
O=C1CCN2C(=O)Nc3ccccc3C2C1 (stereo not given) | 101% | 104% | 95.8% | 109% | 100% | 96.7% | 100% | 101% | 99.3% | 107% | 112% | 101% | 87.4% | 93.5% | 112% | 110% | 97.5% | 95.5% | 86.3%
CC[C@]12C=CCN3CC[C@@]4(c5cc([C@H]6CCC(=O)N6)c(OC)cc5N(C)[C@H]4[C@@](O)(C(=O)OC)[C@@H]1OC(C)=O)[C@@H]32 | 100% [2.5 µM] | 92.7% [2.5 µM] | 99.8% [2.5 µM] | 98.1% [2.5 µM] | 107% [2.5 µM] | 98.5% [2.5 µM] | 93% [2.5 µM] | 100% [2.5 µM] | 104% [2.5 µM] | 108% [2.5 µM] | 119% [2.5 µM] | 105% [2.5 µM] | 97.5% [2.5 µM] | 98.7% [2.5 µM] | 113% [2.5 µM] | 116% [2.5 µM] | 100% [2.5 µM] | 92.4% [2.5 µM] | 95.5% [2.5 µM]
COC(=O)[C@]12CC[C@@H](C)[C@H](C)[C@@H]1C1=CC[C@@H]3[C@@]4(C)CC(=O)[C@H](OC(=O)c5ccco5)[C@@]5(C)COC(=C45)C[C@@]3(C)[C@]1(C)CC2 | 33.5% | 23.6% | 53.7% | 34.4% | 9.59% (active) | 60.6% | 26.9% | 25% | 6.39% (active) | -40.6% (active) | 37.9% | 23.7% | 21.9% | 40.4% | 44.5% | 40.7% | 35.6% | 39% | 22.2%
COC(=O)[C@]12CC[C@@H](C)[C@H](C)[C@@H]1C1=CC[C@@H]3[C@@]4(C)C(c5ncon5)=C[C@@](C)(CO)C4=CC[C@@]3(C)[C@]1(C)CC2 | -26.2% (active) | -34.7% (active) | 21.8% | -8.97% (active) | -33.4% (active) | -49.9% (active) | -77.5% (active) | 29.5% | -23.8% (active) | -46% (active) | -71.5% (active) | -21.2% (active) | -73.6% (active) | -49.3% (active) | -73.2% (active) | -7.68% (active) | -46.8% (active) | -86.2% (active) | -58.5% (active)
COC(=O)[C@]12CC[C@@H](C)[C@H](C)[C@@H]1C1=CC[C@@H]3[C@@]4(C)C[C@@H](OC(C)=O)[C@H](OC(C)=O)[C@@](C)(COC(C)=O)[C@@H]4[C@H](O)C[C@@]3(C)[C@]1(C)CC2 | 17.5% | 2.17% (active) | 34.6% | 15.6% | 4.06% (active) | 31.2% | -2.94% (active) | 7.91% (active) | 15% | -76% (active) | 20.3% | 8.42% (active) | 5.25% (active) | 18.1% | -22.1% (active) | 23.4% | 7.96% (active) | 15.4% | 14.2%
COc1ccccc1CNc1nc(N)nc2[nH]c3ccc(O)cc3c12 | 57.8% | 92.6% | 61.5% | 37% | 18.3% | 34.1% | 18.7% | 40.6% | 83.2% | 33.6% | 91% | 11.1% | 53.6% | 26.8% | 78% | 64.7% | 49.6% | 45.5% | 10.5%
